Results from PubChem BioAssay (NCI).
The panel holds about 79,000 compounds, 15% with a hit somewhere; the sample as a whole holds those more often. Activity calls are given as the source filed them. Rule as the data show it: active = growth inhibition above about 70%; inactive = the rest.

Assays:
[1] = NCI Yeast Anticancer Drug Screen. Data for the sgs1 strain (AID 173);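 also: 0% = growth of vehicle-only control cultures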; conditions: S. cerevisiae sgs1 mutant, hits give high values
Method in brief: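 A genetically defined yeast mutant is incubated with the test compound, and its growth is compared to that of the same strain given vehicle.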

[2] = NCI Yeast Anticancer Drug Screen. Data for the mlh1 rad18 strain (AID 175); conditions: S. cerevisiae mlh1 rad18 strain growth inhibition, hits give high values
Method in brief: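 Steps: expose repair-defective yeast to compound; measure growth; express inhibition against vehicle-treated controls.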

[3] = NCI Yeast Anticancer Drug Screen. Data for the rad18 strain (AID 177); conditions: S. cerevisiae rad18 mutant growth inhibition, hits give high values
Method in brief: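 Measured value is growth inhibition of a yeast strain bearing a DNA repair alteration, referenced to vehicle-treated cells.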

[4] = NCI Yeast Anticancer Drug Screen. Data for the wt1 strain (AID 149);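 also: 0% = growth of vehicle-treated wt1 cultures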; conditions: S. cerevisiae wt1 strain (SPY 50644) growth inhibition, hits give high values
Method in brief: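 Readout: yeast growth inhibition, normalised to vehicle controls, in the wt1 strain exposed to test compounds.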

[5] = NCI Yeast Anticancer Drug Screen. Data for the rad50EPP+ strain (AID 151);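 also: 0% = growth of vehicle-treated control cultures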; conditions: S. cerevisiae rad50 mutant strain, hits give high values
Method in brief: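 Read-out is yeast growth inhibition relative to vehicle; cells used were the rad50EPP+ strain.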

[6] = NCI Yeast Anticancer Drug Screen. Data for the mgt1 strain (AID 153); conditions: S. cerevisiae mgt1 mutant growth inhibition, hits give high values
Method in brief: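 Measured: inhibition of mgt1 yeast growth by compound, normalized to vehicle-treated cultures.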

[7] = NCI Yeast Anticancer Drug Screen. Data for the rad50 strain (AID 155);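 also: 0% = growth of vehicle-only cultures of the same strain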; conditions: S. cerevisiae rad50 strain growth inhibition, hits give high values
Method in brief: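 Compounds were tested on a yeast strain with an engineered DNA damage repair alteration; the reported value is growth inhibition normalised to vehicle treatment.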

[8] = NCI Yeast Anticancer Drug Screen. Data for the mec2-1 strain (AID 157); conditions: S. cerevisiae mec2-1 strain, hits give high values
Method in brief: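 Using mec2-1 yeast: add compound, measure growth, express inhibition versus vehicle-treated cultures.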

[9] = NCI Yeast Anticancer Drug Screen. Data for the rad14 strain (AID 159);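 also: 0% = growth of vehicle-treated control cultures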; conditions: S. cerevisiae rad14 strain growth inhibition, hits give high values
Method in brief: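 Compound-treated yeast with a defined DNA-repair lesion; growth inhibition normalised to vehicle-treated cultures.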

[10] = NCI Yeast Anticancer Drug Screen. Data for the sgs1 mgt1 strain (AID 161);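 also: 0% = growth of cultures given vehicle only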; conditions: S. cerevisiae sgs1 mgt1 strain, hits give high values
Method in brief: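 Percent growth inhibition was derived by comparing compound-exposed mutant yeast with vehicle-exposed cultures. The strain carries alterations in DNA damage repair.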

[11] = NCI Yeast Anticancer Drug Screen. Data for the CLN2oe strain (AID 163);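 also: 0% = growth of vehicle-only control cultures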; conditions: S. cerevisiae CLN2oe strain, hits give high values
Method in brief: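 Whole-cell yeast growth assay. A strain engineered for altered cell-cycle control received compound, and inhibition relative to vehicle-treated cultures was recorded.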

[12] = NCI Yeast Anticancer Drug Screen. Data for the cln2 rad14 strain (AID 165);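 also: 0% = growth equal to vehicle treated cultures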; conditions: S. cerevisiae cln2 rad14 strain, hits give high values
Method in brief: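 Yeast strain cln2 rad14, bearing defects in cell cycle control and DNA repair, serves as the test system; values reflect growth inhibition compared with vehicle.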

[13] = NCI Yeast Anticancer Drug Screen. Data for the bub3 strain (AID 167); conditions: S. cerevisiae bub3 mutant strain, hits give high values
Method in brief: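 Growth of a checkpoint-deficient yeast mutant is measured after compound exposure. Values represent inhibition relative to vehicle.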

[14] = NCI Yeast Anticancer Drug Screen. Data for the wt2 strain (AID 169);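 also: 0% = growth of vehicle-treated yeast cultures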; conditions: S. cerevisiae wt2 strain growth inhibition, hits give high values
Method in brief: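 Treated yeast vs. vehicle-treated yeast: growth inhibition determined.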

[15] = NCI Yeast Anticancer Drug Screen. Data for the mlh1 strain (AID 171);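 also: 0% = growth of vehicle-treated control cultures of the same strain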; conditions: S. cerevisiae mlh1 strain growth inhibition, hits give high values
Method in brief: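 A yeast strain with a defined genetic lesion serves as the test organism. Cultures receive compound or vehicle, and growth is measured.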

[16] = NCI Yeast Anticancer Drug Screen. Data for the rad52 strain (AID 147);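 also: 0% = growth of vehicle-treated control cultures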; conditions: S. cerevisiae rad52 mutant growth inhibition, hits give high values
Method in brief: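 Here a repair-compromised yeast strain receives each compound; its growth is then quantified and normalised to vehicle-only controls.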

[17] = at 5.0 µM (retest, dose inferred, filed as 0.5)
[18] = at 50.0 µM (retest, dose inferred, filed as 5.0)

Measured: growth inhibition

COc1cc(CSc2ccc(O)cc2)cc(O)c1O
inactive: [1]; at 1.2 µM -1% | [1]; at 3.7 µM -2% | [1]; at 11.0 µM -1% | [1]; at 33.0 µM -1% | [1]; at 100.0 µM 2% | [2]; [17] 13% | [2]; [18] -1% | [3]; at 1.2 µM -2% | [3]; at 3.7 µM 1% | [3]; at 11.0 µM 2% | [3]; at 33.0 µM -10% | [3]; at 100.0 µM 10%
active: [2]; at 50.0 µM 73.5%

COC(=O)/C=C(/C(=O)OC)C(Cl)(Cl)Cl
inactive: [4]; at 1.2 µM -1% | [4]; at 3.7 µM 4% | [4]; at 11.0 µM 34% | [5]; at 1.2 µM 4% | [5]; at 3.7 µM -9% | [5]; at 11.0 µM 24% | [5]; at 33.0 µM 61% | [6]; at 1.2 µM 3% | [6]; at 3.7 µM -3% | [6]; at 11.0 µM 5% | [6]; at 33.0 µM 59% | [7]; at 1.2 µM 1% | [7]; at 3.7 µM 4% | [7]; [17] 14% | [7]; at 11.0 µM 33% | [7]; at 50.0 µM 44.8% | [8]; at 1.2 µM 2% | [8]; at 3.7 µM 2% | [8]; [17] 7% | [8]; at 11.0 µM 6% | [8]; at 33.0 µM 44% | [8]; at 50.0 µM 22.1% | [9]; at 1.2 µM 6% | [9]; at 3.7 µM 18% | [9]; at 11.0 µM 64% | [10]; [17] 23% | [11]; at 1.2 µM -5% | [11]; at 3.7 µM -3% | [11]; at 11.0 µM 2% | [11]; at 33.0 µM 45% | [12]; [17] 9% | [12]; at 50.0 µM 67.5% | [13]; at 1.2 µM -4% | [13]; at 3.7 µM 6% | [13]; [17] -3% | [13]; at 11.0 µM 23% | [13]; at 50.0 µM -0.7% | [14]; at 1.2 µM -1% | [14]; at 3.7 µM 8% | [14]; at 11.0 µM 33% | [15]; at 1.2 µM -3% | [15]; at 3.7 µM 2% | [15]; at 11.0 µM 5% | [1]; at 1.2 µM 6% | [1]; at 3.7 µM 14% | [1]; at 11.0 µM 69% | [2]; at 50.0 µM 40.9% | [3]; at 1.2 µM 38%
active: [4]; at 33.0 µM 84% | [4]; at 100.0 µM 100% | [5]; at 100.0 µM 84% | [6]; at 100.0 µM 99% | [7]; at 33.0 µM 93% | [7]; [18] 88% | [7]; at 100.0 µM 99% | [8]; [18] 96% | [8]; at 100.0 µM 98% | [9]; at 33.0 µM 96% | [9]; at 100.0 µM 100% | [10]; [18] 97% | [10]; at 50.0 µM 79.9% | [11]; at 100.0 µM 99% | [12]; [18] 95% | [13]; at 33.0 µM 81% | [13]; [18] 94% | [13]; at 100.0 µM 100% | [14]; at 33.0 µM 99% | [14]; at 100.0 µM 100% | [15]; at 33.0 µM 84% | [15]; at 100.0 µM 99% | [1]; at 33.0 µM 97% | [1]; at 100.0 µM 100% | [2]; [17] 70% | [2]; [18] 97% | [3]; at 3.7 µM 87% | [3]; at 11.0 µM 95% | [3]; at 33.0 µM 98% | [3]; at 100.0 µM 99%

N=C1N=Nc2nc(C3(c4nc5n(c4O)C(=N)N=N5)Cc4ccccc4C3=O)c(O)n21 (centres undefined)
inactive: [16]; at 1.2 µM -1% | [16]; at 3.7 µM 1% | [16]; at 11.0 µM 5% | [16]; at 33.0 µM 18% | [16]; at 100.0 µM 69% | [5]; at 1.2 µM -2% | [5]; at 3.7 µM 0% | [5]; at 11.0 µM -1% | [5]; at 33.0 µM -1% | [5]; at 100.0 µM 3% | [6]; at 1.2 µM 5% | [6]; at 3.7 µM 7% | [6]; at 11.0 µM 22% | [7]; at 1.2 µM -9% | [7]; at 3.7 µM 34% | [7]; [17] 4% | [7]; at 11.0 µM -3% | [7]; at 33.0 µM 66% | [7]; [18] 38% | [8]; at 1.2 µM 2% | [8]; at 3.7 µM 4% | [8]; [17] 4% | [8]; at 11.0 µM 12% | [8]; at 33.0 µM 30% | [8]; [18] 28% | [8]; at 50.0 µM 59.1% | [9]; at 1.2 µM 7% | [9]; at 3.7 µM 21% | [9]; at 11.0 µM 48% | [10]; [17] 7% | [10]; at 50.0 µM 67% | [11]; at 1.2 µM 1% | [11]; at 3.7 µM 8% | [11]; at 11.0 µM 15% | [11]; at 33.0 µM 9% | [11]; at 100.0 µM 8% | [12]; [17] 13% | [12]; [18] 10% | [12]; at 50.0 µM 23.2% | [13]; at 1.2 µM 4% | [13]; at 3.7 µM 6% | [13]; [17] 0% | [13]; at 11.0 µM 9% | [13]; at 33.0 µM 45% | [13]; [18] 42% | [14]; at 1.2 µM 4% | [14]; at 3.7 µM 16% | [14]; at 11.0 µM 11% | [14]; at 33.0 µM 32% | [15]; at 1.2 µM 1% | [15]; at 3.7 µM 5% | [15]; at 11.0 µM 14% | [15]; at 33.0 µM 68% | [2]; [17] -63% | [2]; [18] 57% | [3]; at 1.2 µM 3% | [3]; at 3.7 µM 11% | [3]; at 11.0 µM 23%
active: [6]; at 33.0 µM 90% | [6]; at 100.0 µM 99% | [7]; at 50.0 µM 82.2% | [7]; at 100.0 µM 94% | [8]; at 100.0 µM 87% | [9]; at 33.0 µM 94% | [9]; at 100.0 µM 99% | [10]; [18] 70% | [13]; at 50.0 µM 85.5% | [13]; at 100.0 µM 86% | [14]; at 100.0 µM 89% | [15]; at 100.0 µM 95% | [2]; at 50.0 µM 92.7% | [3]; at 33.0 µM 75% | [3]; at 100.0 µM 96%
